Test results as given in PubChem BioAssay (NCATS).
Values without a mark were called inactive. Results filed as inconclusive are left out. Entries that show only a call come without a potency. Active and inactive are the calls of the source. Calls follow the shape of the dose curve; as a rule, active = well fitted curve in the direction sought with a large enough effect; inconclusive = small, poorly fitted or top-dose-only effect, or another doubt; inactive = no such curve, though single readings can be large; an effect the other way counts as inactive or inconclusive.

Columns and labels:
[1] = biological target: Arylsulfatase A (Homo sapiens) (UniProt P15289); assay: qHTS screen for enhancers of Arylsulfatase A (ASA1): LOPAC Validation Assay (AID 720538); also: potency is read from the fitted curve at half-maximal effect
Sequence of Arylsulfatase A (Homo sapiens) (P15289 whole entry, looked up): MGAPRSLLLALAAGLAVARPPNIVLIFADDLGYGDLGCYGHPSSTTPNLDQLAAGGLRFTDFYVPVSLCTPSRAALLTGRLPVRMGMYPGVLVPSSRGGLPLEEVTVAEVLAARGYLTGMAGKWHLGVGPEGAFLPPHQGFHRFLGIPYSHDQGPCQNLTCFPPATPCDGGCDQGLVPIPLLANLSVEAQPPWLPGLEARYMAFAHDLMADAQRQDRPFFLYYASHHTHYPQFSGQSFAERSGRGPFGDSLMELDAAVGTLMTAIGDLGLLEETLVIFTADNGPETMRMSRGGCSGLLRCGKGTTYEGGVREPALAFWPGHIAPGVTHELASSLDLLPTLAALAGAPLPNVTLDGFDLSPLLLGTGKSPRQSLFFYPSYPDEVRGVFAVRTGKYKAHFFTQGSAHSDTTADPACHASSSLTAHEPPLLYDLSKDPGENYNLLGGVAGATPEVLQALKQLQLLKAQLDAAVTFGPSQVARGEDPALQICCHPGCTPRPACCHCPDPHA
In short: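 First, ASA-I179S fibroblasts from an MLD patient adhered for 6 hrs. Next, compounds were added for 48h. Then pNCS substrate (0.5mM final) with lysis buffer reacted 14h at room temperature before NaOH stop and fluorescence measurement.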

[2] = qHTS for compounds that reverse cellular toxicity of Amyloid beta (A-beta) peptide in yeast: LOPAC Validation Assay (AID 720559); settings: Potency: rescue of growth toxicity
In short: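 Activity is expressed relative to DMSO and an equimolar ferric chloride/clioquinol mix. Compounds were pinned into medium with A-beta-expressing yeast, grown 48 hr at 30 C, then read by absorbance at 600 nm.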

[3] = qHTS for Activators of Parkin Expression: LOPAC Validation Assay (NLuc Reporter) (AID 720572)
In short: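 Neuronal cells with a Parkin promoter-driven FLuc/NLuc coincidence reporter were treated 24 h at 37 C in 7-point dose response (LOPAC). NLuc luminescence read after FLuc; signals normalized to DMSO and positive control (100%).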

[4] = qHTS assay for environmental chemicals that activate the Aryl hydrocarbon Receptor (AhR) signaling pathway (AID 651777); settings: 1A2-DRE human hepatoma cells, luciferase, 24 h; activation: stronger effect = higher value; also: nearly all actives have a fitted effect of over 15% in size
In short: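 Measured luciferase activity, read 30 min after One-Glo addition at room temperature, from human hepatoma cells bearing a dioxin response element–CYP1A2 promoter reporter and exposed to compound for 24 hr at 37 C.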

[5] = biological target: Peroxisome proliferator-activated receptor alpha (Homo sapiens) (UniProt Q07869); assay: qHTS assay for small molecule agonists of the peroxisome proliferator-activated receptor alpha (PPARalpha) signaling pathway (AID 651778); settings: PathHunter PPARalpha complementation, chemiluminescence, 6 h; stronger effect = higher value
Sequence of Peroxisome proliferator-activated receptor alpha (Homo sapiens) (Q07869 whole entry, looked up, the tested form may be a part): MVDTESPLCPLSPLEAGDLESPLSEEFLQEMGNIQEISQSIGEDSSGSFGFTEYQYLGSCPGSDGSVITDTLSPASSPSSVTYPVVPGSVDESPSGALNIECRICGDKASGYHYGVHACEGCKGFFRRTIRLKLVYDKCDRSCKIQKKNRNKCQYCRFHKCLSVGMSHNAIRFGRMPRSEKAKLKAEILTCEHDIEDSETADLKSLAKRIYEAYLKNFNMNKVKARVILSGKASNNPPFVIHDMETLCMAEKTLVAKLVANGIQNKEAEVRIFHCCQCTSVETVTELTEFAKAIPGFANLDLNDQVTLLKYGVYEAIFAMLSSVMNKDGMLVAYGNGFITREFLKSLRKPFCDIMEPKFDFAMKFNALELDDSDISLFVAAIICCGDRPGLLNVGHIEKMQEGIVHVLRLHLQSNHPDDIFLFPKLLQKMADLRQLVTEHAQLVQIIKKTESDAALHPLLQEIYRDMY
In short: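 Enzyme-fragment complementation assay in which ligand-bound PPARalpha translocates and forms an active enzyme that generates chemiluminescence. Cells were plated overnight, exposed to compound for 6 hr at 37 C, and then given detection reagent for 60 min at room temperature.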

| SMILES | Potency [1] | Potency [2] | Potency [3] | activation [4] [%] | max response [5] [%] |
| --- | --- | --- | --- | --- | --- |
| NC(=S)NCCC[C@H](N)C(=O)O | inactive | inactive | inactive |  |  |
| COc1ccccc1N1CCN(CCCCNS(=O)(=O)c2cccc3c(N(C)C)cccc23)CC1 | inactive | inactive | inactive |  |  |
| Oc1cc(O)cc(/C=C/c2ccc(O)c(O)c2)c1 | 23.9 µM (active) | inactive |  |  |  |
| CC(=O)N[C@H](C(=O)O)C(C)(C)SN=O | inactive | inactive | inactive |  |  |
| COc1ccc(/C=C/C(=O)Nc2ccccc2C(=O)O)cc1OC | 6.75 µM (active) | inactive |  |  |  |
| O=C(c1cc(O)c(O)c([N+](=O)[O-])c1)c1ccccc1F | 19 µM (active) | inactive | inactive |  |  |
| COc1ccccc1N1CCN(CCN(C(=O)c2ccc(I)cc2)c2ccccn2)CC1 | inactive | inactive | inactive |  |  |
| OC[C@H]1O[C@@H](n2cnc3c(NC4CCCC4)ncnc32)[C@H](O)[C@@H]1O | inactive | inactive | inactive |  |  |
| S=C(S)OC1CC2CC1C1CCCC21 (centres undefined) | inactive | inactive | inactive |  |  |
| NC(CCCP(=O)(O)O)C(=O)O (centres undefined) | inactive | inactive | inactive |  |  |
| O=C(CCCCCN1CCN(c2ccccc2-c2ccccc2)CC1)NC1CCCc2ccccc21 (centres undefined) | inactive | inactive | inactive |  |  |
| NCCCS(=O)(=O)O | inactive | inactive | inactive |  |  |
| Cn1ncc(S(=O)(=O)Cc2ccccc2)c(Br)c1=O | inactive | inactive | inactive |  |  |
| O=C1NC(=O)/C(=C/c2ccc3nccnc3c2)S1 | inactive | inactive | inactive |  |  |
| CC(C)OC(=O)c1cc(C(=O)OC(C)C)cc([N+](=O)[O-])c1 |  |  |  | 4 | 0.0203 |
| Nc1ncnc2c1c(I)cn2[C@@H]1C[C@H](N)[C@@H](O)[C@H]1O | inactive | inactive |  |  |  |
| CCc1c(C(=O)NCCc2ccc(N3CCCCC3)cc2)[nH]c2ccc(Cl)cc12 | inactive | inactive | inactive |  |  |
| CCOC(=O)N1CCN(/[N+]([O-])=N/Oc2ccc([N+](=O)[O-])cc2[N+](=O)[O-])CC1 | inactive | inactive | inactive |  |  |
| Brc1c(Br)c(Br)c2n[nH]nc2c1Br | inactive | inactive | inactive |  |  |
| Fc1ccc(C(OCCCc2cnc[nH]2)c2ccc(F)cc2)cc1 | inactive | inactive | inactive |  |  |
| CCCC1(C)C(C#N)(C#N)C1(C#N)C#N | inactive | inactive | inactive |  |  |
